# Results: PubChem BioAssay (NCATS)
# Values joined by “and” are separate entries in the source; they are usually repeats but may differ in a detail not shown here. Equal values may be shown once. Results filed as inconclusive are left out. Entries that show only a call come without a potency. Active and inactive are the calls of the source. Unless noted, calls come from the whole dose curve; as a rule, active = well fitted curve in the direction sought with a large enough effect; inconclusive = small, poorly fitted or top-dose-only effect, or another doubt; inactive = no such curve, though single readings can be large; an effect the other way counts as inactive or inconclusive.
# Legend:
# [1] = biological target: Ubiquitin carboxyl-terminal hydrolase 1 (Homo sapiens) (UniProt O94782); assay: Inhibitors of USP1/UAF1: Pilot qHTS (AID 504865); note: nearly all actives have a fitted effect of over 35% in size; note: potency is the fitted concentration of half-maximal effect
# Ubiquitin carboxyl-terminal hydrolase 1 (Homo sapiens), sequence (O94782 whole entry, looked up): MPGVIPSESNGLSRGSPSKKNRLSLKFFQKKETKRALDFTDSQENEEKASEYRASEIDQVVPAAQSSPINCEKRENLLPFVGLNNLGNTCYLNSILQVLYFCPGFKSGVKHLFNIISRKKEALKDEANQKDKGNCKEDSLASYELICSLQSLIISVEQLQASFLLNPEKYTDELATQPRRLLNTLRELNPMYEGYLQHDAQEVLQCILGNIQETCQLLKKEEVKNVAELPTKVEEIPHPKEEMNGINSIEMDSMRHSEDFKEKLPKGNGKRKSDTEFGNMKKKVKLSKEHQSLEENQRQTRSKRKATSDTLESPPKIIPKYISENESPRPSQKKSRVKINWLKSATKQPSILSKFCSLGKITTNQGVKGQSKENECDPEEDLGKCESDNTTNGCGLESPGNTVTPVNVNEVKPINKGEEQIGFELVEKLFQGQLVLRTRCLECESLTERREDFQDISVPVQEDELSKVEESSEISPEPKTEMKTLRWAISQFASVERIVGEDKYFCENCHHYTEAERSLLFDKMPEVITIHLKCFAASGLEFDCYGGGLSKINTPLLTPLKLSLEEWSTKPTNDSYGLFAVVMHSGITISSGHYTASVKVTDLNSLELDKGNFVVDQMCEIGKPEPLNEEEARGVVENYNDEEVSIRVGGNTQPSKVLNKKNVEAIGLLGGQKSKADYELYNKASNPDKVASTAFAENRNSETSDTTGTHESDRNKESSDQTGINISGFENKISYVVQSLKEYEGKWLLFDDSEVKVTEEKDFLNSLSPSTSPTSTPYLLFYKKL
# Outline: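 Deubiquitinase activity followed as kinetic rhodamine fluorescence release from 150 nM Ub-Rho. 1 nM USP1/UAF1 with compound, after 15 min room-temperature preincubation, in HEPES pH 7.8 buffer containing TCEP, EDTA, BSA and Tween-20.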
# [2] = biological target: Phosphoglycerate kinase, glycosomal (Trypanosoma brucei brucei) (UniProt P07378); assay: qHTS Validation Assay to Find Inhibitors of Phosphoglycerate Kinase (AID 504547)
# Phosphoglycerate kinase, glycosomal (Trypanosoma brucei brucei), sequence (P07378 whole entry, looked up): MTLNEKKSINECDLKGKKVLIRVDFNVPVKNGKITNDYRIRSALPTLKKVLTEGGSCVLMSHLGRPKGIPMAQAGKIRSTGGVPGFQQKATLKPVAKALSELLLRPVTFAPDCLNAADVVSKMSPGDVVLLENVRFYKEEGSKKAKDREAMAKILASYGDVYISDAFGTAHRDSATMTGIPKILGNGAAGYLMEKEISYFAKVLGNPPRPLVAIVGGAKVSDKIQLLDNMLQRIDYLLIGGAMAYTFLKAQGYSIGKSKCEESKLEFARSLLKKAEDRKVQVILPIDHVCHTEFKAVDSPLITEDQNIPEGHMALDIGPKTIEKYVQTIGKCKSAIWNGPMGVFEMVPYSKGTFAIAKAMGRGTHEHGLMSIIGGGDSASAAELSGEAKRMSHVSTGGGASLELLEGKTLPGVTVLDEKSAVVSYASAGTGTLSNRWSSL
# Outline: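 Inhibition of the enzyme is judged by a Kinase-Glo Plus luminescent signal following a one-hour incubation at room temperature. Because 1,3-BPG is unstable, it is made in situ by GAPDH at 100nM final; no-PGK wells define the baseline.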
# [3] = biological target: phosphoglycerate mutase (Leishmania major) (UniProt Q4Q090); assay: qHTS Validation Assay to Find Inhibitors of Phosphoglycerate Mutase (AID 504548); conditions: Potency: inhibition qHTS; note: series mostly up to about 58 µM
# phosphoglycerate mutase (Leishmania major), sequence (Q4Q090 1-553): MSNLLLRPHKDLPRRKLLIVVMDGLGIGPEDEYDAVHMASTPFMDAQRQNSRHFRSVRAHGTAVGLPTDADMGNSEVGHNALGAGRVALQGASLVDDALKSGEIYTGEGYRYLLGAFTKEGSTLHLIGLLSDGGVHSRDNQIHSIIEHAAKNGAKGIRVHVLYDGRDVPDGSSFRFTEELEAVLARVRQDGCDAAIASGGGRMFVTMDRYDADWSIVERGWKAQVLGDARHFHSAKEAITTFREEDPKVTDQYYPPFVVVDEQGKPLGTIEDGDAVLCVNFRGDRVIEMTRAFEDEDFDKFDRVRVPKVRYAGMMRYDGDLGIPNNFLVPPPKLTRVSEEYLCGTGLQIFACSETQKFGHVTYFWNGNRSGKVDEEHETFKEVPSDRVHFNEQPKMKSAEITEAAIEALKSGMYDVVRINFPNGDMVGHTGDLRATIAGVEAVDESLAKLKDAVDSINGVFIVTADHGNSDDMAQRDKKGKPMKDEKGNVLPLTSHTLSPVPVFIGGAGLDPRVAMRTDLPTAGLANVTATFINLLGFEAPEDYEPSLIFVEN
# Outline: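 Lm PGAM at 1.25 nM final with substrate in 100 mM TEA pH 7.6, 5 mM MgCl2, 0.01% Tween-20; 45 min at room temperature. Kinase-GloPlus added, 10 min, end-point luminescence read.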
# [4] = qHTS for Inhibitors of ATXN expression: Validation of Cytotoxic Assay (AID 588349); note: potency is the fitted concentration of half-maximal effect
# Outline: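 Read-out: ATP-based luminescence (CellTiter Glo) reflecting viability of HEK293 cells after 72 hr incubation at 37 degrees C with a concentration series of each compound.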
# [5] = qHTS for Inhibitors of ATXN expression: Validation (AID 588378); note: series mostly up to about 57 µM; nearly all actives have a fitted effect of over 75% in size
# Outline: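 Luciferase luminescence (Bright-Glo) from an ATXN2-FFLuc HEK293 line after 24 h compound exposure at 37 °C, preceded by a CellTiter-Fluor fluorescence viability read. Serial dilutions of a reference ATXN2 inhibitor and a luciferase inhibitor served as controls.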
# [6] = biological target: Estrogen receptor (Homo sapiens) (UniProt P03372); assay: qHTS assay for small molecule agonists of estrogen receptor alpha signaling (AID 588514; calls by dose curve; note: nearly all actives have a fitted effect of over 70% in size; note: potency is the fitted concentration of half-maximal effect)
# Estrogen receptor (Homo sapiens), sequence (P03372 whole entry, looked up): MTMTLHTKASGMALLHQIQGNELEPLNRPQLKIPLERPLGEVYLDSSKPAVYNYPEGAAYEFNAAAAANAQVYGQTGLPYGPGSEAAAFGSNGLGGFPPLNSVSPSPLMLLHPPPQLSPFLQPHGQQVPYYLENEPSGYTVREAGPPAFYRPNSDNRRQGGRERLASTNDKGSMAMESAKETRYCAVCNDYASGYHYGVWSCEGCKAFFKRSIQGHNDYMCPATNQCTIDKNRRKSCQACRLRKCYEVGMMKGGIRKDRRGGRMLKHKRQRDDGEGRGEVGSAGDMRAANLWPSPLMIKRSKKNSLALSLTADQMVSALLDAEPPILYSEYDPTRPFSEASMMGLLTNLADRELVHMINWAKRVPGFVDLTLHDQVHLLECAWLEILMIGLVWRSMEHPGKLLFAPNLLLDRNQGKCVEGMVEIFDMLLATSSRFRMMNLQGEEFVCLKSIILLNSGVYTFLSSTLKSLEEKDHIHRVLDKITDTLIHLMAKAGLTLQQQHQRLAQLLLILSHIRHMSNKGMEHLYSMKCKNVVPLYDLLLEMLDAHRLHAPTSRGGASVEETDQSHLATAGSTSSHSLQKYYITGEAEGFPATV
# Outline: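 Cells were plated at 5000/well, incubated 4 hrs at 37 C, dosed with compound titration series, incubated 18 hrs at 37 C, loaded with CCF4 dye for 2 hrs at RT, then fluorescence was read.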
# [7] = biological target: Estrogen receptor (Homo sapiens) (UniProt P03372); assay: qHTS assay for small molecule antagonists of estrogen receptor alpha signaling (AID 588513; active = well fitted curve in the direction sought with a large enough effect in the signal ratio, with a control signal flat, not every such curve was filed as active; the % refers to the signal ratio)
# Outline: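 Antagonist mode: inhibition of 0.5 nM 17-beta-estradiol-driven beta-lactamase reporter in HEK 293 ER-alpha-UAS-bla cells, 18 h at 37C, CCF4 readout after 2 h at RT. Normalised to estradiol and DMSO; titration fitted to Hill.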
# [8] = biological target: DNA dC->dU-editing enzyme APOBEC-3G (Homo sapiens) (UniProt Q9HC16); assay: qHTS for inhibitors of Vif-A3G interactions: Validation (AID 588379)
# DNA dC->dU-editing enzyme APOBEC-3G (Homo sapiens), sequence (Q9HC16 whole entry, looked up): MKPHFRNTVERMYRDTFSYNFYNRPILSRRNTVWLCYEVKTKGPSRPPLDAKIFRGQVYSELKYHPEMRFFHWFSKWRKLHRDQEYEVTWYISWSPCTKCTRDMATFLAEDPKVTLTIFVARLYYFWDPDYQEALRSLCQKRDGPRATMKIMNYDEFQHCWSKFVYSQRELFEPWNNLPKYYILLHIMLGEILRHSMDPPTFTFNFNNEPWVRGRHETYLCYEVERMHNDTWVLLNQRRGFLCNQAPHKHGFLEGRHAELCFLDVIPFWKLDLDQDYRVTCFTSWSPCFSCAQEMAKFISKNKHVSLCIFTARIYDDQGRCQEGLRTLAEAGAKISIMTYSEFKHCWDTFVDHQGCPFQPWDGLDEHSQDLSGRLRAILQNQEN
# Outline: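 HeLa cells stably expressing Vif and A3G-eYFP, 700 cells/well, incubated overnight at 37 deg C, then exposed to compound overnight at 37 deg C. Inhibition of Vif-mediated degradation read as increased yellow fluorescence (Ex 488/Em 500-530) by laser-scanning cytometry.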
compound,measurement,setting,value
Cc1[nH]cnc1CN1CCc2c(c3ccccc3n2C)C1=O,Potency,[1],inactive
C[N+](C)(C)CCOP(=O)(O)OP(=O)([O-])OC[C@H]1O[C@@H](n2ccc(N)nc2=O)[C@H](O)[C@@H]1O,Potency,[2],inactive
same,Potency,[3],inactive
same,Potency,[1],inactive
same,Potency,[4],inactive
same,Potency,[5],inactive
O=C(/C=C/c1ccccc1)NCCO,Potency,[1],inactive
CC(C(=O)O)c1ccc(C(=O)c2cccs2)cc1 (configuration not stated),Potency,[1],inactive
CCCCCCCCCCCCCCCCCC(=O)NCC(COP(=O)([O-])OCC[N+](C)(C)C)OCC (configuration not stated),Potency,[2],inactive
same,Potency,[3],inactive
same,Potency,[4],17.8 µM (active)
CN(C)c1ccc(C(=C2C=CC(=[N+](C)C)C=C2)c2ccccc2)cc1,Potency,[1],50.1 µM (active)
O=C(O)COc1ccc(C(=O)c2cccs2)c(Cl)c1Cl,Potency,[1],inactive
S=c1[nH]c2ccccc2s1,Potency,[1],inactive
O=C1CN(/N=C/c2ccc(-c3ccc([N+](=O)[O-])cc3)o2)C(=O)N1,Potency,[1],inactive
Nc1ncnc2c1ncn2[C@@H]1O[C@H](COP(=O)(O)CP(=O)(O)OP(=O)(O)O)[C@@H](O)[C@H]1O,Potency,[2],inactive
same,Potency,[3],inactive
same,Potency,[1],inactive
same,Potency,[4],inactive
same,Potency,[5],inactive
C=CCN1C(=O)C(CC(C)C)NC1=S (configuration not stated),Potency,[1],inactive
C[S+](CC[C@H](N)C(=O)O)C[C@H]1O[C@@H](n2cnc3c(N)ncnc32)[C@H](O)[C@@H]1O (some centres not stated),Potency,[1],inactive
Cc1ccc(O)c(-n2nc3ccccc3n2)c1,Potency,[1],inactive
Cc1c(N)c(=O)n(-c2ccccc2)n1C,Potency,[1],inactive
CCOC(=O)c1ccccc1O,Potency,[1],inactive
O=C(O)[C@H](CC(=O)N1C[C@H]2CCCC[C@H]2C1)Cc1ccccc1,Potency,[1],inactive
CCCCCCCCCCCCCCCC(=O)OC(C)C,Potency,[1],inactive
Clc1ccccc1-c1nc(-c2ccncc2)no1,Potency,[1],inactive
CCCCCCCCc1ccc(-c2ccc(C(=O)O)cc2)cc1,Potency,[2],inactive
same,Potency,[3],inactive
same,Potency,[1],50.1 µM (active)
same,Potency,[4],inactive
same,Potency,[5],inactive
CCCSc1ccc2nc(NC(=O)OC)[nH]c2c1,Potency,[1],inactive
CCCCC[C@H](O)/C=C/[C@@H]1[C@@H](C/C=C\CCCC(=O)O)[C@@H](O)C[C@H]1O,Potency,[1],inactive
N#C/C(=C\c1c[nH]c2ccccc12)C(=O)c1ccc(O)c(O)c1,Potency,[3],inactive
same,Potency,[1],inactive
same,Potency,[4],inactive
same,Potency,[5],inactive
NC(=O)C(c1ccccc1)(c1ccccc1)[C@@H]1CCN(CCc2ccc3c(c2)CCO3)C1,Potency,[1],inactive
Cc1cc(O)c2ccccc2c1O,Potency,[1],inactive
Nc1cc(-c2ccncc2)c[nH]c1=O,Potency,[6],inactive
O=C(CCN1CCN(CCO)CC1)N1c2ccccc2Sc2ccc(C(F)(F)F)cc21,Potency,[1],inactive
Oc1c(Br)cc(Br)c2cccnc12,Potency,[1],inactive
Nc1ccc(O)c([N+](=O)[O-])c1,outcome,[7],inactive
same,Potency,[6],inactive
CCCOC(=O)c1ccc(O)cc1,Potency,[1],inactive
same,outcome,[7],inactive
same,Potency,[6],5.01 µM (active) and 3.55 µM (active)
O=c1cc(-c2ccccc2)oc2ccccc12,outcome,[7],inactive
same,Potency,[6],inactive
C=CCCCCCCCCC(=O)O,Potency,[1],inactive
same,outcome,[7],inactive
same,Potency,[6],inactive
Nc1c(CC(=O)O)cccc1C(=O)c1ccc(Br)cc1,Potency,[1],inactive
c1ccc2sc(SSc3nc4ccccc4s3)nc2c1,Potency,[1],inactive
same,outcome,[7],inactive
same,Potency,[6],inactive
Cc1nc2ccccc2n1Cc1ccc(Cl)cc1,Potency,[1],inactive
CC1(C)S[C@@H]2[C@H](NC(=O)[C@H](NC(=O)N3CCN(S(C)(=O)=O)C3=O)c3ccccc3)C(=O)N2[C@H]1C(=O)O,Potency,[1],inactive
[O-][n+]1ccccc1SSc1cccc[n+]1[O-],Potency,[1],inactive
O=C(O)c1ccccc1Nc1cccc(C(F)(F)F)c1,Potency,[1],inactive
COc1cc(NC(C)CCCN)c2ncccc2c1 (configuration not stated),Potency,[1],39.8 µM (active)
O=C(O)Cc1ccc(-c2ccccc2)cc1,Potency,[1],inactive
Nc1ccc([N+](=O)[O-])cc1O,outcome,[7],inactive
same,Potency,[6],inactive
NCCO,outcome,[7],inactive
same,Potency,[6],12.6 µM (active)
CN1[C@@H]2CC[C@H]1CC(OC(c1ccccc1)c1ccccc1)C2 (some centres not stated),Potency,[1],inactive
CC1(C)C[C@@H]1C(=O)N/C(=C\CCCCSC[C@H](N)C(=O)O)C(=O)O,Potency,[1],inactive
CCOc1ccc2nc(S(N)(=O)=O)sc2c1,Potency,[1],inactive
COc1cc(CNC(=O)CCCC/C=C/C(C)C)ccc1O,Potency,[8],inactive
same,outcome,[7],inactive
same,Potency,[6],inactive
CCCCCCCCCCCCCCCCCC(=O)O,Potency,[1],inactive
same,outcome,[7],inactive
same,Potency,[6],inactive
